Inconclusive results are not listed. Activity calls are given as the source filed them. Unless noted, calls come from the whole dose curve; as a rule, active = well fitted curve in the direction sought with a large enough effect in the repeat runs; inconclusive = weak or mixed curves; inactive = no such curve, though single readings can be large; an effect the other way counts as inactive or inconclusive.

Test [1] in a line: qHTS assay to identify small molecule antagonists of the estrogen related receptor (ERR) signaling pathway from Tox21 library - cell viability counter screen (AID 1224834). Note: nearly all actives have a fitted effect of over 30% in size. Note: potency is the fitted concentration of half-maximal effect. The method in brief: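 ERR reporter cells, 2,000 per well, rested 6 h, then exposed to compound in DMSO for 17.5 hours at 37 C. Viability read as fluorescence after 30 min with CellTiter-Fluor.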
The nature of test [2]: qHTS assay to identify small molecule antagonists of the retinoid acid receptor (RAR) signaling pathway - cell viability counter screen (AID 1159551). Note: nearly all actives have a fitted effect of over 35% in size. An outline of the steps:
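C3RL4 RARE-luciferase cells, 1,000/well, incubated overnight, then dosed with compound plus 1 uM retinol (final). After 6 hr at 37 C, viability read by CellTiter-Glo ATP luminescence following 30 min at room temperature.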
(Quantitative high-throughput screening tests each substance at several concentrations.)

Test [3] in a line: qHTS assay to identify small molecule agonists of the retinoic acid receptor (RAR) signaling pathway (AID 1159553). An outline of the steps: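 C3RL4 RARE-luciferase cells were seeded at 1,000/well and grown overnight at 37 C, then exposed to compounds for 6 hr at 37 C, 5% CO2. Luciferase reagent was added and luminescence was read after 30 min at room temperature.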
A short description of test [4]: qHTS assay to identify small molecule antagonists of the estrogen related receptor (ERR) signaling pathway (AID 1224819;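 note: luminescence from an ERR-driven luciferase reporter measured with One-Glo reagent; series mostly up to about 46 µM; nearly all actives have a fitted effect of over 50% in size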). An outline of the steps: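 ERR reporter cell line (NTP) plated at 2,000 cells/well, settled 6 h at 37C/5% CO2, then exposed to LOPAC compounds for 18 h at 37C. One-Glo luciferase luminescence read after 30 min at room temperature.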
Test [5] is described as follows: qHTS assay to identify small molecule agonists of the estrogen related receptor (ERR) signaling pathway (AID 1224820). An outline of the steps: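 ERR reporter cells (NTP line) plated 2,000/well, incubated 6 h at 37 C/5% CO2, then pinned with compounds in DMSO and held 18 h at 37 C. One-Glo added; luminescence read after 30 min at room temperature.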
Test [6] deals with estrogen-related receptor alpha (ERRalpha) with PGC-1alpha coactivator, human. In words: qHTS assay to identify small molecule antagonists of the estrogen related receptor signaling pathway with the pleiotropic PPARgamma coactivator (PGC) (AID 1224821; calls by dose curve;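 note: series mostly up to about 46 µM; lower luminescence signal means antagonism of PGC/ERR signalling; nearly all actives have a fitted effect of over 50% in size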). An outline of the steps: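 Cells engineered for PGC/ERR signalling (line from NTP) were plated 6 h at 37 C/5% CO2, then exposed to DMSO-dissolved compound for 18 h at 37 C. Luciferase activity was read by One-Glo luminescence after 30 min at room temperature.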

Test [7] can be described thus: qHTS assay to identify small molecule agonists of the estrogen related receptor signaling pathway with the pleiotropic PPARgamma coactivator (PGC) (AID 1224823). The method in brief:
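PGC/ERR reporter cells were seeded, rested 6 h at 37 C/5% CO2, then exposed to compounds in DMSO by pin transfer for 18 h at 37 C. Luciferase activity was read as luminescence after One-Glo reagent and 30 min at room temperature.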

Test [8] is described as follows: qHTS assay to identify small molecule antagonists of the retinoic acid receptor (RAR) signaling pathway (AID 1159552; note: nearly all actives have a fitted effect of over 50% in size). An outline of the steps: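 Cells of the C3RL4 line were seeded, incubated overnight, then dosed with compounds in DMSO followed immediately by retinol (1 uM final). Six hours later luciferase detection reagent went in; signal was measured after 30 min at RT.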

A short description of test [9]: qHTS assay to identify small molecule antagonists of the estrogen related receptor signaling pathway with the pleiotropic PPARgamma coactivator (PGC) cell viability counter screen (AID 1224822; note: series mostly up to about 46 µM). An outline of the steps:
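PGC/ERR cells rested 6 h, then compound-treated 17.5 h at 37 C. CellTiter-Fluor added for 30 min at 37 C, viability measured by fluorescence intensity.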

`CCCCOCCOCCOCCOCCO`: the Potency result in [1] is “inactive”.
For the compound `Cc1cc(NC(=O)C(=O)O)cc(C)c1Oc1ccc(O)c2c1CCC2`, the Potency entry in test [2] and in test [1] was “inactive” each time.
As to `CN1CCC(=C2c3ccccc3C=Cc3ccccc32)CC1`, the Potency result in test [3] and in [1] was “inactive” each time. For the same compound, the compound was classed as inactive in test [4], in test [5], in test [6] and in test [7].
For `Cc1ccccc1N=Nc1ccc(N=Nc2c(O)ccc3ccccc23)c(C)c1`, the Potency entry in [2] and in test [1] was “inactive” throughout.
For `O=C(O)/C=C/c1cnc[nH]1`, the Potency result in [8], in [3] and in [1] was “inactive” in each case. Also, the outcome in [9] was inactive.
Turning to `O=C1c2cccc(O)c2C(=O)c2c(O)cc(CO)cc21`, in [8], the Potency result was “inactive”.
As to `CCCOc1ccc2nc(NC(=O)OC)[nH]c2c1`, the Potency result in [8] and in test [3] was “inactive” each time.
As for `CC[C@H](C)[C@H](N)C(=O)O`, the Potency result in test [2] and in test [1] was “inactive” in each case.
`CCCCCCCCC(CO)CCCCCC` (stereo unspecified): the Potency entry in [8], in test [3] and in [1] was “inactive” throughout.
Turning to `CCCCOC(O)CC` (stereo unspecified), the Potency entry in test [8], in test [3] and in [1] was “inactive” in each case.
Turning to `CC[C@]12CCCN3CCc4c(n(c5ccccc45)C(=O)C1)[C@@H]32`, the Potency result in [2] and in [3] was “inactive” in each case. For the same compound, the Potency in test [1] is 9.44 µM (active).
In the case of `CNCC[C@@H](Oc1ccccc1C)c1ccccc1`, the Potency result in test [2] and in test [1] was “inactive” each time.
In the case of `O=C=NC1CCC(CC2CCC(N=C=O)CC2)CC1` (stereo unspecified), the Potency entry in test [2] and in [1] was “inactive” throughout.
For the compound `CCC(C)N(C)C(=O)c1cc2ccccc2c(-c2ccccc2Cl)n1` (stereo unspecified), the Potency result in [2] was “inactive”. In [9], the result was inactive.
As for `CNS(=O)(=O)Cc1ccc2[nH]cc(CCN(C)C)c2c1`, the Potency entry in test [2] and in test [1] was “inactive” in each case.
`CC(=O)SCc1ccco1`: the Potency entry in test [2] and in test [1] was “inactive” throughout.
`COC(=O)C(C)=O`: the Potency entry in [2] and in [1] was “inactive” each time.

(Values after PubChem BioAssay (Tox21).)
